# The entries come from a sample that favours the strongest signals as a whole.
# B1: Pbx2CASH domain (Cryptococcus neoformans) (protein)
# chain: GIPGPNRLYRLSGPIIFTAADQEIATYGYPTGSERAVLRVEGRNTATAIQGDCRRCARVSVKNLVVDGNRKKLGRMRDFQLATGLVVLGGNEGQSIQNSWIKNPRGFTAIHIREGDKLQCSGARVEKNEIGPVGEEYDPEKDGDDPEMSPLGRPLADGVSIACRDSFIRDNTFRDNTDAAIVVYCSPGTLIHA
# Columns and labels:
# Assay in all cases: glycan array binding signal (z-score within array); higher = stronger binding
# Details in all cases: glycan notation: IUPAC condensed, linker removed
# [1] = biological target: Gal3S(b1-4)Glc6S
# Summary of the method: (§1)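 The binding signal is a Z-score computed within each array and averaged over linkers. Arrays of the same protein sequence at different concentrations or buffers were also averaged together. Data originate from 3228 arrays in the Consortium for Functional Glycomics database, kept only where the protein sequence was available.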
# [2] = biological target: Gal3S6S(b1-4)GlcNAc6S
# Summary of the method: as §1
# [3] = biological target: Gal6S(b1-4)Glc6S
# Summary of the method: as §1
# [4] = biological target: GalNAc3S(b1-4)GlcNAc3S
# Summary of the method: as §1
# [5] = biological target: GlcA3S(b1-3)Gal(b1-4)GlcNAc(b1-2)Man
# Summary of the method: as §1
# [6] = biological target: GlcNAc(b1-2)[GlcNAc(b1-6)]Man(a1-6)[GlcNAc(b1-2)Man(a1-3)]Man(b1-4)GlcNAc(b1-4)[Fuc(a1-6)]GlcNAc
# Summary of the method: as §1
# [7] = biological target: GlcNAc(b1-3)Gal
# Summary of the method: as §1
# [8] = biological target: GlcNAc(b1-6)GalNAc
# Summary of the method: as §1
# [9] = biological target: Kdn(a2-3)Gal(b1-4)[Fuc(a1-3)]GlcNAc
# Summary of the method: as §1
# [10] = biological target: Kdn(a2-6)Gal(b1-4)GlcNAc
# Summary of the method: as §1
# [11] = biological target: Man(a1-2)Man(a1-3)[Man(a1-6)]Man(a1-6)[Man(a1-2)Man(a1-3)]Man(b1-4)GlcNAc(b1-4)GlcNAc
# Summary of the method: as §1
# [12] = biological target: Neu5Ac(a2-3)Gal(b1-3)GlcNAc(b1-2)Man
# Summary of the method: as §1
# [13] = biological target: Neu5Ac(a2-3)Gal(b1-3)GlcNAc(b1-3)GalNAc
# Summary of the method: as §1
# [14] = biological target: Neu5Ac(a2-3)Gal(b1-3)GlcNAc6S
# Summary of the method: as §1
# [15] = biological target: Neu5Ac(a2-3)Gal(b1-3)[Fuc(a1-4)]GlcNAc
# Summary of the method: as §1
# [16] = biological target: Neu5Ac(a2-3)Gal(b1-3)[Neu5Ac(a2-6)]GlcNAc(b1-3)[Fuc(a1-3)[Gal(b1-4)]GlcNAc(b1-6)]Gal(b1-4)Glc
# Summary of the method: as §1
# [17] = biological target: Neu5Ac(a2-3)Gal(b1-4)GlcNAc(b1-2)[Neu5Ac(a2-3)Gal(b1-4)GlcNAc(b1-4)]Man(a1-3)[GlcNAc(b1-4)][Neu5Ac(a2-3)Gal(b1-4)GlcNAc(b1-2)[Neu5Ac(a2-3)Gal(b1-4)GlcNAc(b1-6)]Man(a1-6)]Man(b1-4)GlcNAc(b1-4)GlcNAc
# Summary of the method: as §1
# [18] = biological target: Neu5Ac(a2-3)Gal(b1-4)GlcNAc(b1-3)Gal(b1-4)GlcNAc(b1-3)[Neu5Ac(a2-3)Gal(b1-4)GlcNAc(b1-3)Gal(b1-4)GlcNAc(b1-6)]GalNAc
# Summary of the method: as §1
# [19] = biological target: Neu5Ac(a2-3)Gal(b1-4)[Fuc(a1-3)]GlcNAc(b1-6)[Gal(b1-3)]GalNAc
# Summary of the method: as §1
# [20] = biological target: Neu5Ac(a2-3)Gal6S(b1-4)[Fuc(a1-3)]GlcNAc
# Summary of the method: as §1
# [21] = biological target: Neu5Ac(a2-6)Gal(b1-4)GlcNAc(b1-2)Man(a1-3)[Neu5Ac(a2-6)Gal(b1-4)GlcNAc(b1-2)Man(a1-6)]Man(b1-4)GlcNAc(b1-4)GlcNAc
# Summary of the method: as §1
# [22] = biological target: Neu5Ac(a2-6)Gal(b1-4)GlcNAc(b1-2)Man(a1-6)Man(b1-4)GlcNAc(b1-4)GlcNAc
# Summary of the method: as §1
# [23] = biological target: Neu5Ac(a2-6)Gal(b1-4)GlcNAc(b1-2)Man(a1-6)[Man(a1-3)]Man(b1-4)GlcNAc(b1-4)GlcNAc
# Summary of the method: as §1
# [24] = biological target: Neu5Ac(a2-6)Gal(b1-4)GlcNAc(b1-3)Gal(b1-4)GlcNAc(b1-3)Gal(b1-4)GlcNAc(b1-2)Man(a1-3)[Neu5Ac(a2-6)Gal(b1-4)GlcNAc(b1-3)Gal(b1-4)GlcNAc(b1-3)Gal(b1-4)GlcNAc(b1-2)Man(a1-6)]GalNAc
# Summary of the method: as §1
# [25] = biological target: Neu5Ac(a2-6)Gal(b1-4)GlcNAc(b1-6)GalNAc
# Summary of the method: as §1
# [26] = biological target: Neu5Ac(a2-6)GlcNAc(b1-4)GlcNAc(b1-4)GlcNAc
# Summary of the method: as §1
# [27] = biological target: Neu5Ac(a2-8)Neu5Ac
# Summary of the method: as §1
# [28] = biological target: Neu5Ac(a2-8)Neu5Ac(a2-8)Neu5Ac(a2-3)[GalNAc(b1-4)]Gal(b1-4)Glc
# Summary of the method: as §1
binder,measurement,setting,value
B1,glycan array binding signal (z-score),[1],0.057
same,glycan array binding signal (z-score),[2],1.44
same,glycan array binding signal (z-score),[3],3.18
same,glycan array binding signal (z-score),[4],-0.15
same,glycan array binding signal (z-score),[5],2.57
same,glycan array binding signal (z-score),[6],-0.071
same,glycan array binding signal (z-score),[7],-0.697
same,glycan array binding signal (z-score),[8],-0.438
same,glycan array binding signal (z-score),[9],0.079
same,glycan array binding signal (z-score),[10],-0.478
same,glycan array binding signal (z-score),[11],-0.457
same,glycan array binding signal (z-score),[12],3.35
same,glycan array binding signal (z-score),[13],0.011
same,glycan array binding signal (z-score),[14],-0.247
same,glycan array binding signal (z-score),[15],-0.813
same,glycan array binding signal (z-score),[16],-0.803
same,glycan array binding signal (z-score),[17],0.012
same,glycan array binding signal (z-score),[18],0.079
same,glycan array binding signal (z-score),[19],0.909
same,glycan array binding signal (z-score),[20],-0.748
same,glycan array binding signal (z-score),[21],-0.301
same,glycan array binding signal (z-score),[22],1.6
same,glycan array binding signal (z-score),[23],2.48
same,glycan array binding signal (z-score),[24],4.62
same,glycan array binding signal (z-score),[25],1.05
same,glycan array binding signal (z-score),[26],-0.208
same,glycan array binding signal (z-score),[27],-0.046
same,glycan array binding signal (z-score),[28],3.58

# Reference: the supplement of paper PMC8728848
